What follows are compounds tested on Scedosporium aurantiacum CBS 136046 (assay: growth inhibition relative to DMSO control (OD600); higher = more antifungal activity, active = 80 or more; extreme values may be limits of the assay). Conditions: 5 µM; 72 h; 37 °C.
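Also: conidia screened in RPMI 1640 medium under 5% CO2, growth read by spectrophotometer, medium with 0.5% DMSO serving as the untreated reference.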

Growth inhibition, active:
Cc1cc(-c2ccccc2)c(C(=O)C(=O)Nc2ccc(N3CCN(c4ncc(F)cn4)CC3)cc2)n1C 81.8%

Growth inhibition, inactive:
Nc1nc(O)c2ncn([C@@H]3O[C@H](CO)[C@@H](O)[C@H]3F)c2n1 17.4%
COc1cc(Cc2cnc(N)nc2N)c2c(c1OC)OC(C1CC1)C=C2 (configuration not stated) 2.07%
CC(=N)N1CC[C@H](SC2=C(C(=O)O)N3C(=O)[C@@H]([C@@H](C)O)[C@H]3C2)C1 5.55%
C[C@@H](NC(=O)c1ccccc1-c1ccccc1)B(O)O 0.688%
COc1ccc(C2CNC(=O)C2)cc1OC1CCCC1 (configuration not stated) 16.6%
Nc1nc(NC2Cc3ccc(F)cc3C2)nc(N2CCCCC2)n1 (configuration not stated) 45.3%
O=C(Nc1nnc(-c2ccc(Cl)cc2)o1)c1nc2ccccc2s1 15.8%
Clc1cccc(-c2nnc(-c3ccccc3)o2)c1 1.29%
COc1ccc(COc2cc3oc(=O)c4cc(C(C)O)ccc4c3cc2OC)cc1 (configuration not stated) 2.35%
C[C@H]1COc2c(N3CCN(C)CC3)c(F)cc3c(=O)c(C(=O)O)cn1c23 6.31%
Cc1nc2ccc(Cl)cc2c(-c2ccccc2)c1CC(=O)O 14.2%
CC1CN(c2ncnc3c2c(-c2ccccc2)cn3-c2ccc(F)cc2)CC(C)O1 (configuration not stated) 20.4%
C[C@H](c1cccc2ccccc12)N(C)Cc1ccccc1 14.5%
Oc1ccc(NCc2ccccc2OCc2ccccc2)cc1 10%
CC(=O)O[C@H]1C[C@@]2(C)[C@@H](C[C@@H](O)[C@H]3[C@@]4(C)CC[C@@H](O)[C@@H](C)[C@@H]4CC[C@@]32C)/C1=C(\CCC=C(C)C)C(=O)O 19.6%
Nc1cccc(-c2nc(N)nc(NC3Cc4ccccc4C3)n2)c1 21.5%
CN(C)c1[nH]c(=O)ncc1F 24.8%
COc1ccccc1NC(=O)c1ccccc1Sc1ccc([N+](=O)[O-])cc1 22.6%
O=C(O)c1sccc1S(=O)(=O)n1ccc2cc(Br)ccc21 14.6%
CCc1cc(CCC(=O)Nc2ccccc2O)c(O)nc1C 5.23%
Cc1[nH]c2ccccc2c1CC(=O)N[C@@H](Cc1ccccc1)C(=O)N(C)c1ccccc1 10.7%

Source: the supplement of paper PMC9897528
